According to the OligoGym collection:

Target: USP44
Assay: pooled miR-30 sensor sort-seq; sequence = guide strand
Conditions: shRNA
Further: reference of the scale not given here.

Sequence | sensor-assay potency score (higher = more potent)
TAACTTGATACTCCAATTCCTG | -1.33
TTGCACAAGTTCATCATCCGAG | 0.487
TACGCTTTGAGTTACACTGGTC | 0.148
TACAACATTCAGAACTTGTTTG | -0.39
TTGCAGTGTACCCAGAACCCTC | -1.01
TTGATTTGTTGTCACATGCAAG | -1.1
TATAAAACAAGATATAAGCTTG | -0.0233
TATCATTCAGAACATAATCATC | -1.41
TATCTTTTGCTGGTGATGCTGG | -0.299
TTGCAGTCCACACAGTGCCATT | -1.55
TTTGATATACTACTGTATCTGT | 0.327
TTGATCTTCACTTTGAAGCAGA | -0.107
